Laboratory results reported in PubChem BioAssay (EPA / NIEHS).
Where “and” joins values, the source holds several entries; their conditions need not be identical. Equal entries are not always repeated. Calls of active or inactive are those of the source. Rule for the calls: active = hit-call score of the fitted dose curve at least 0.9, where 1 is the maximum; inactive = score below 0.9.

Assay: BSK_IMphg_SRB: Viability Assessment in the BioMAP Diversity Plus: IMphg Assay (AID 2284292);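 note: measured one day after compound addition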
Conditions: primary human endothelial cells with macrophages
Protocol: BSK_IMphg is a cell-based, multiplexed-readout assay that uses venular endothelial cells and macrophages, a human vascular primary cell, with measurements taken at 24 hours after chemical dosing in a microplate: 96-well plate.BSK_IMphg_SRB is an assay component measured in the BSK_IMphg assay. It measures […] related to cell death using Sulforhodamine staining technology.Data from the assay component BSK_IMphg_SRB was analyzed at the endpoint, BSK_IMphg_SRB, in the positive analysis fitting direction relative to DMSO as the negative control and baseline of activity. Using a type of viability reporter, gain or loss-of-signal activity can be used to understand protein changes. To generalize the intended target to other relatable targets, this assay endpoint is annotated to the 'cell morphology' intended target family, where the subfamily is 'cell conformation'.
The levels of cell surface (or secreted, indicated by the prefix "s") biomarker endpoints were measured by ELISA. Overt cytotoxicity to cells in confluent adherent cultures (all systems other than the BT system) was assessed by measuring total protein levels using sulforhodamine B (SRB) staining in parallel cultures at the time of biomarker measurements, indicated as SRB endpoints. For proliferation assays for adherent cell types, individual cell types are cultured at sub-confluence and relative cell numbers quantified by SRB staining at time points optimized for each system (48 h: 3C and CASM3C systems; 72 h: BT and HDF3CGF systems; 96 h: SAg system). SRB was performed by staining cells with 0.1% SRB after fixation with 10% TCA and reading wells at 560 nm.Viability and proliferation of PBMC (T cells) was quantified by Alamar Blue reduction for the SAg and BT systems. For PBMC viability (referred to as PBMC Cytotoxicity within the assay endpoint names), cells were plated (75,000/well in a 96-well plate) and then chemical samples added for 1 h before addition of activators, SEB and TSST-1 (20 ng/mL final concentration each). Cells were incubated for 90 h. Then, Alamar Blue (20 uL/well) (Invitrogen, Cat DAL1100) was added for 6 h, and the plates were read with a fluorescence microplate reader at 546/580 nm (excitation/emission). For PBMC proliferation, cells were plated and activated as above but incubated for only 16 h prior to addition of Alamar Blue. Plates were read after 6 h.
With `OCC(F)(F)OC(F)(F)C(F)(F)OC(F)(F)C(F)(F)OC(F)(F)CO` the outcome was “inactive”.
In the case of `OCC(F)(F)OC(F)(F)C(F)(F)OC(F)(F)C(F)(F)OC(F)(F)F`, the AC50 is reported as 47.8 µM (active) and 53.7 µM (active).
In the case of `O=C(O)C=CC(F)(C(F)(F)F)C(F)(F)F`, the outcome is reported as “inactive”.
In the case of `O=C(O)C(F)(OC(F)(F)C(F)(F)C(F)(F)F)C(F)(F)F` (centres undefined), the outcome is reported as “inactive”.
With `O=C(O)C(F)(F)OC(F)(F)C(F)(F)OC(F)(F)F` the outcome was “inactive”.
For `FC(F)(F)C(F)(C(F)(F)F)C(F)(F)C(F)(F)CC1CO1` (centres undefined), the outcome was “inactive”.
With `COC(=O)C(F)(F)C(F)(F)OC(F)(C(F)(F)F)C(F)(F)OC(F)=C(F)F` (centres undefined) the outcome was “inactive”.
With `NC(=O)C(F)(F)C(F)(F)F` the outcome was “inactive”.
In the case of `OCC(F)(F)OC(F)(F)C(F)(F)OC(F)(F)CO`, the outcome is reported as “inactive”.
For `O=C(O)C(F)(F)C(F)(F)C(=O)O`, the outcome was “inactive”.
In the case of `O=S(=O)(F)C(F)(F)C(F)(F)C(F)(F)C(F)(F)C(F)(F)C(F)(F)C(F)(F)C(F)(F)F`, the outcome is reported as “inactive”.
In the case of `O=C(O)C(F)(F)OC(F)(F)C(F)(F)OC(F)(F)C(=O)O`, the outcome is reported as “inactive”.
For `C=CC(=O)OCC(F)(F)C(F)F`, the outcome was “inactive”.
For `CC(O)C(F)(F)C(F)(F)F` (centres undefined), the outcome was “inactive”.
